Measurements: the supplement of paper PMC7595190
A number with no mark means an inactive call.

Tested on: MV4-11
Experiment: CellTox Green cytotoxicity fluorescence relative to DMSO vehicle (fold of vehicle RFU); higher = more cell death (loss of membrane integrity), active = 2 or more
Protocol: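 Paediatric AML cell lines (MV4-11, CMK, Kasumi-1; 4x10^4 cells/well, 96-well) treated with single compounds from the Selleckchem apoptosis library at 0.01, 0.1 and 1 µM. Cytotoxicity was read with CellTox Green (RFU, Ex 485/Em 520) at 24, 48 and 72 h and normalised to the 0.1% DMSO vehicle. Normalised RFU >= 2 was taken as a successful, cell-killing treatment.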

Structure (SMILES)	CellTox Green cytotoxicity fluorescence (0.01 µM, 24 h)	CellTox Green cytotoxicity fluorescence (0.01 µM, 48 h)	CellTox Green cytotoxicity fluorescence (0.01 µM, 72 h)	CellTox Green cytotoxicity fluorescence (0.1 µM, 24 h)	CellTox Green cytotoxicity fluorescence (0.1 µM, 48 h)	CellTox Green cytotoxicity fluorescence (0.1 µM, 72 h)	CellTox Green cytotoxicity fluorescence (1 µM, 24 h)	CellTox Green cytotoxicity fluorescence (1 µM, 48 h)	CellTox Green cytotoxicity fluorescence (1 µM, 72 h)
CC1=C(O)C(=O)C=C2C1=CC=C1[C@@]2(C)CC[C@@]2(C)[C@@H]3C[C@](C)(C(=O)O)CC[C@]3(C)CC[C@]12C [Celastrol]	0.931	0.955	0.964	0.966	0.976	1.01	1.29	1.96	2.21 (active)
COc1ccc2c(c1)/C(=C/c1cnc[nH]1)C(=O)N2	0.929	0.92	0.921	0.92	0.94	0.941	0.987	1.03	1.05
CN[C@@H]1C[C@H]2O[C@@](C)([C@@H]1OC)n1c3ccccc3c3c4c(c5c6ccccc6n2c5c31)C(=O)NC4 [Staurosporine]	0.985	1.41	1.83	1.01	1.48	1.96	1.36	2.34 (active)	2.42 (active)
Cn1c(COP(=O)(NCCBr)NCCBr)cnc1[N+](=O)[O-]	0.981	0.971	0.974	0.97	0.983	1.04	0.97	1.38	2.79 (active)
